Test results published in PubChem BioAssay (NCI).
Compounds without any hit were thinned out: in the full panel of roughly 83,000, 20% have a hit.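 Assay: single dose, 48 h. Readout: percent growth (0 = no net growth; negative = cell death). Active: <10.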 Calls of active or inactive are those of the source.

tested on: NCI-H460 lung; assay: NCI-60 one-dose screen, 48 h (100 = growth as untreated, 0 = no growth, -100 = all killed); conditions: 10 µM unless noted

| Compound | growth |
| --- | --- |
| c1ccc(Sc2ncccn2)nc1 | 103% (inactive) |
| COc1cc2c(Nc3ccc(NC(=O)Nc4ccc(Cl)c(C(F)(F)F)c4)c(Cl)c3)ncnc2cc1OCCCN1CCN(C)CC1 | -70.4% (active) |
| CC(C)C1=C[C@@]23CC[C@H]4[C@](C)(COCCC#N)CCC[C@]4(C)[C@H]2C[C@@H]1[C@@H]1[C@H]3[C@@H](OCCC#N)CC[C@@H]1OCCC#N | 30.3% (inactive) |
| COc1cc2nc3c(=O)n(CCN(C)C)cnn3c(=O)c2cc1OC | 105% (inactive) |
| Cc1nccc2c3ccc(OCc4cn(-c5ccc(Br)cc5)nn4)cc3n(CC(C)C)c12 | 44.3% (inactive) |
| CC(C)(C)c1nc2c(s1)c1nc(N)ncc1c1ccc(NS(=O)(=O)c3c(F)cccc3F)c(F)c12 | 52.5% (inactive) |
| Cc1c(Cl)cccc1NC(=O)c1sc2nc3c(cc2c1N)CCCCCC3 | 8.77% (active) |
| COc1ccc(-c2[nH]c3ccccc3c2C=C(C#N)C#N)cc1 | 6.67% (active) |
| COc1ccc(-c2nnc(N3CCN(C(=O)CN4CCN(c5ccccc5)CC4)CC3)nc2-c2ccc(OC)cc2)cc1 | 14% (inactive) |
| Sc1cccc2cccnc12 | 6.81% (active) |
| COc1ccc2nc(-c3ccc(Cl)cc3)cc(-c3nnc(SC/C(=N/O)c4ccccc4)o3)c2c1 | 29.6% (inactive) |
| C=C(C)[C@@H]1CC[C@]2(C(=O)NCCCO)CC[C@]3(C)[C@H](CC[C@@H]4[C@@]5(C)CCCNC(C)(C)[C@@H]5CC[C@]43C)[C@@H]12 | 68.9% (inactive) |
| C=C1C(=O)O[C@H]2[C@H]1CC/C(COC(=O)NCC(=O)Nc1ccc(OC)c(C(N)=O)c1O)=C\CC[C@@]1(C)O[C@@H]21 | 97% (inactive) |
| COc1ccc2nc3c(n2c1)C(=O)C(=O)c1ccccc1-3 | 14.9% (inactive) |
| COc1ccc(C(C)c2cc(OC)c(OC)c(OC)c2)cc1 (centres undefined) | 4.97% (active) |
| COc1cc(NCC(=O)Nc2cc(Nc3cccc(C(F)(F)F)c3)ncn2)c(Cl)c(OC)c1Cl | 103% (inactive) |
| O=C1Nc2ccccc2C12C=C(c1ccccc1)Nc1c2c(-c2ccccc2)nn1-c1ccccc1 (centres undefined) | 36.5% (inactive) |
| CN(C)C1=NCCN1 | 110% (inactive) |
| COc1cc(N=Nc2cc(S(=O)(=O)O)cc3cc(S(=O)(=O)O)cc(O)c23)c(C)cc1N=Nc1c(S(=O)(=O)O)cc2cc(Nc3ccccc3)ccc2c1O | 106% (inactive) |
| O=C1NN(c2ccccc2)C(c2ccc(Cl)cc2)N2CCC[C@H]12 (some centres undefined) | 103% (inactive) |
| COc1cc(C(=O)Nc2cc(O)c(C/C=C(\C)CCC=C(C)C)c(O)c2)cc2c1O[C@]1(C)CC[C@@H](O)C(C)(C)[C@H]1C2 | 12.4% (inactive) |
| COC(=O)CCc1cc(O)c2c(c1)[C@@H](C(=O)OC)[C@H](c1ccc(O)c(O)c1)O2 | 107% (inactive) |
| Cc1nc2sc(C(=O)Nc3ccccc3Cl)c(N)c2cc1C(C)O (centres undefined) | 98.8% (inactive) |
| NS(=O)(=O)c1ccc(C2C3=C(CCCC3=O)OC3=C2C(=O)c2ccccc2C3=O)cc1 (centres undefined) | -71.4% (active) |
